In PubChem BioAssay (NCI):
Compounds without any hit were thinned out: in the full panel of roughly 83,000, 20% have a hit.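 96-well plates, one dose, 48 hours. Percent growth reported; active if below 10.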 A number with no mark means an inactive call. Active and inactive are the calls of the source.

Assays:
Assay in all cases: NCI-60 one-dose screen, 48 h (100 = growth as untreated, 0 = no growth, -100 = all killed)
Settings in all cases: 10 µM unless noted
DU-145 prostate = tested on: DU-145 prostate
K-562 leukemia = tested on: K-562 leukemia
MALME-3M melanoma = tested on: MALME-3M melanoma
MDA-MB-231 breast = tested on: MDA-MB-231 breast
RXF 393 renal = tested on: RXF 393 renal
SF-268 CNS = tested on: SF-268 CNS
SF-295 CNS = tested on: SF-295 CNS
SF-539 CNS = tested on: SF-539 CNS
UACC-257 melanoma = tested on: UACC-257 melanoma
M14 melanoma = tested on: M14 melanoma
HCT-15 colon = tested on: HCT-15 colon
HT29 colon = tested on: HT29 colon
SNB-75 CNS = tested on: SNB-75 CNS
SNB-19 CNS = tested on: SNB-19 CNS
U251 CNS = tested on: U251 CNS
PC-3 prostate = tested on: PC-3 prostate
SK-MEL-5 melanoma = tested on: SK-MEL-5 melanoma
UACC-62 melanoma = tested on: UACC-62 melanoma
LOX IMVI melanoma = tested on: LOX IMVI melanoma
SK-MEL-28 melanoma = tested on: SK-MEL-28 melanoma

Row | Structure (SMILES) | growth (DU-145 prostate) | growth (K-562 leukemia) | growth (MALME-3M melanoma) | growth (MDA-MB-231 breast) | growth (RXF 393 renal) | growth (SF-268 CNS) | growth (SF-295 CNS) | growth (SF-539 CNS) | growth (UACC-257 melanoma) | growth (M14 melanoma) | growth (HCT-15 colon) | growth (HT29 colon) | growth (SNB-75 CNS) | growth (SNB-19 CNS) | growth (U251 CNS) | growth (PC-3 prostate) | growth (SK-MEL-5 melanoma) | growth (UACC-62 melanoma) | growth (LOX IMVI melanoma) | growth (SK-MEL-28 melanoma)
1 | COC(=O)/C=C1\S/C(=N\NC(=O)c2cc3ccc2/C=C\c2ccc(cc2)/C=C\3)N(Cc2ccccc2)C1=O | 83.2% | 18.9% | 88.4% | 56.8% | 15.6% | 85% | 89.4% | 43.3% | 81% | 63.4% | 27.8% | 12.4% | 51.2% | 56.9% | 55% | 17.8% | 82.3% | 51.9% | 6.21% (active) | 101%
2 | NC(=O)Nc1ccc(-n2cnc3cc(-c4ccc(O)cc4)ccc32)cc1 | 107% | 89.3% | 98.4% | 107% | 123% | 96.3% | 97.4% | 67.2% | 112% | 91.6% | 97.8% | -7.1% (active) | 102% | 98.7% | 83.4% | 96% | 85.9% | 108% | 104% | 100%
3 | CCC(CC)NCC(C)(C)O | 106% | 102% | 113% | 102% | 117% | 109% | 103% | 111% | 106% | 97% | 101% | 108% | 98.1% | 94.6% | 103% | 89.9% | 110% | 94.4% | 101% | 115%
4 | CC(Sc1nc2ccccc2c(=O)n1CCc1ccc(S(N)(=O)=O)cc1)C(=O)Nc1ccc(Cl)cc1 (stereo not given) | 99.4% | 60.4% | 89.7% | 82.6% | 72.4% | 74.7% | 83.8% | 90.8% | 90.2% | 105% | 67.9% | 89.5% | 83.3% | 90.1% | 84.1% | 81.7% | 79.4% | 73.6% | 88.3% | 105%
5 | O=C(/C=C(/C=C/c1coc2ccccc12)OB(F)F)/C=C/c1coc2ccccc12 | 99.1% | 72% | 94.5% | 101% | 109% | 93.4% | 101% | 110% | 92.3% | 96% | 95.1% | 100% | 98% | 89.1% | 84.6% | 86.2% | 105% | 88.9% | 84.9% | 101%
6 | Cc1cccc(NC(=O)Nc2ccc(-c3ccc4c(c3)NC(=O)/C4=C\c3ccc[nH]3)cc2)c1 | 96.4% | 82.8% | 105% | 93% | 102% | 95.2% | 66.1% | 62.7% | 102% | 84.9% | 66.9% | 99.4% | 81.7% | 90.2% | 74.7% | 94% | 100% | 98.1% | 78.7% | 95.9%
7 | COc1ccc(CNCCN2C(=O)c3ccc4c5c(ccc(c35)C2=O)C(=O)N(CCNCc2ccc(OC)c(OC)c2OC)C4=O)c(OC)c1OC | -41.7% (active) | -10.8% (active) | -73% (active) | -8.31% (active) | -32.3% (active) | -2.06% (active) | -44.8% (active) | -47.7% (active) | -85.1% (active) | -58.3% (active) | -51.2% (active) | -45.7% (active) | -12.6% (active) | -13.6% (active) | -46.1% (active) | 0.0353% (active) | -93.9% (active) | -72.2% (active) | -27.9% (active) | -7.81% (active)
8 | [O-][n+]1c(Cl)cc(Cl)c2ccccc21 | 113% | 85.2% | 107% | 100% | 153% | 96.7% | 103% | 125% | 102% | 100% | 99.8% | 122% | 101% | 102% | 92.9% | 81.2% | 109% | 98.9% | 97.4% | 104%
9 | O=C(c1nnc(Nc2ccccc2Br)o1)c1c[nH]c2ccccc12 | 107% | 112% | 105% | 88.9% | 125% | 105% | 108% | 104% | 92.6% | 92.5% | 80.1% | 100% | 89.2% | 96.8% | 96.9% | 87.6% | 89.5% | 83% | 96% | 104%
10 | CCNC(=O)Oc1ccc(/C(=C(\C)c2ccccc2)c2ccc(OCCN3CCCCC3)cc2)cc1 | 84.1% | 6.5% (active) | 46.6% | 70.7% | 59.3% | 68.1% | 29.7% | 24.3% | -26.4% (active) | -2.47% (active) | 17% | -13.8% (active) | 84.7% | 79.4% | 48.6% | 49.7% | 62.5% | 52.4% | 57.3% | 47.2%
11 | CCOc1cccc(-c2nc(N)nc(Nc3ccccc3SSc3ccccc3Nc3nc(N)nc(-c4cccc(OCC)c4)n3)n2)c1 | 83.9% | 68.9% | 97% | 51.7% | 92.4% | 25.1% | 5.56% (active) | 93.2% | 118% | 69.4% | 18.5% | 110% | 90.5% | 55.1% | 8.24% (active) | 29.5% | 88% | 66.2% | 4.82% (active) | 93.6%
12 | COc1ccc(NC(=O)c2cc(NCc3cc(O)ccc3O)ccc2O)cc1 | 97.4% | 73.1% | 108% | 79.1% | 91.2% | 80.8% | 115% | 86.8% | 76.3% | 95.1% | 97% | 89.7% | 101% | 90% | 91.1% | 64.1% | 92.6% | 94.6% | 94.3% | 98.5%
13 | CN1CCN(C(=O)[C@]23CCC(C)(C)C[C@H]2C2=CC[C@@H]4[C@@]5(C)C/C(=C/c6cccnc6)C(=O)C(C)(C)[C@@H]5CC[C@@]4(C)[C@]2(C)CC3)CC1 | 71.6% | 10.9% | 63.4% | 59.8% | 64.9% | 68.3% | 74% | 80% | 43.7% | 57.5% | 41.4% | 33.1% | 82.1% | 65.4% | 44.7% | 19.1% | 49.8% | 52.8% | 68.5% | 77.9%
14 | COc1ccc(/C=C(\C#N)n2nc3cccc(F)c3n2)cc1 | 103% | 82.8% | 100% | 112% | 104% | 104% | 99.9% | 101% | 95.5% | 105% | 96.9% | 112% | 81.5% | 94.6% | 102% | 111% | 95.8% | 91% | 101% | 103%
15 | O=[N+]([O-])c1ccc(NC(=S)N/N=C/c2cc3ccccc3n3nnnc23)cc1 | 64.1% | 12.5% | 71.9% | 61.2% | 30.1% | 38.3% | 18.9% | 9.9% (active) | 90.2% | 75.5% | 27.3% | 99.8% | 58.2% | 29.8% | 30.2% | 34.5% | 71% | 65.4% | 39.2% | 79%
16 | COc1ccc2nc(-c3ccc(-c4noc(-c5cc(OC)c(OC)c(OC)c5)n4)cc3)[nH]c2c1 | 57.4% | 14.7% | -33% (active) | 41.4% | 58.2% | 50.5% | 83.3% | -24.4% (active) | 102% | 63% | 30.2% | 20.2% | 35.4% | 76.8% | 25.1% | 95.2% | 45% | 99.8% | 67.5% | 51.3%
